# PTHR1 ag: agonists of human PTHR1 parathyroid hormone receptor. Q03431. HEK293 GP2 PTHR1 cells, GloSensor cAMP luminescence, 1 h. Potency, µM (highest dose often 115 µM), for the others: at the highest dose activation, most hits filed as activators. hit rate 0.075% among 410,000. AID 743266; note: potency is the fitted concentration of half-maximal effect; nearly all actives have a fitted effect of over 55% in size
# Target sequence (Q03431 whole entry, looked up): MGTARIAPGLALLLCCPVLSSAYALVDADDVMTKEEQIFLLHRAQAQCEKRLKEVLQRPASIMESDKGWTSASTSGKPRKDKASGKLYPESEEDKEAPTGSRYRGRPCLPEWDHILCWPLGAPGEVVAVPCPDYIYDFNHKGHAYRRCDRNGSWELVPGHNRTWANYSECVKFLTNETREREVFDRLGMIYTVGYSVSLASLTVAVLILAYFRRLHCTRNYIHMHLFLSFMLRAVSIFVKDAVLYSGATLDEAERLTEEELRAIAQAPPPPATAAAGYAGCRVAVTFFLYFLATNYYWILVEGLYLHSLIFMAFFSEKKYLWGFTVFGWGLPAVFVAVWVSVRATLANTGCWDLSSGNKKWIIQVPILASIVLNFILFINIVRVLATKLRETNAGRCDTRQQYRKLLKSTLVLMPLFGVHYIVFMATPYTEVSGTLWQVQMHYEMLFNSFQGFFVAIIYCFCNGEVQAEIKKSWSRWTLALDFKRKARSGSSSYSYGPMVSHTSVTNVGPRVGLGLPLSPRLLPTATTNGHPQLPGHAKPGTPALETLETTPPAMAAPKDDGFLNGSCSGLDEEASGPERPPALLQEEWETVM
#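 HEK-293-derived GP2 cells expressing PTHR1 and a GloSensor cAMP reporter, 3,000/well, plated overnight, given luciferin plus IBMX (each 0.5 mM as added) for 1 h at 37 °C, then compound for 1 h at 37 °C. Luminescence was read after 15 min at room temperature.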
# DRD3 agonist: agonists of human D3 dopamine receptor. P35462. D3R DiscoveRx beta-arrestin cells, luminescence, 90 min. hit rate 0.58% among 410,000. max activation, %. AID 652048; in the data active = max activation above about 30%; note: 0% is about no effect
#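 Agonist-mode cell screen: cells plated at 1500/well and incubated overnight at 37 °C, then exposed to library compounds for 90 min at 37 °C. Detection reagent was added for 30–60 min at room temperature, and luminescence was read.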
# B2AR arrestin: beta2AR (human) beta-arrestin recruitment activity. hit rate 0.02% among 330,000. AID 492947. beta-arrestin recruitment to beta2AR, cell-based reporter. Potency, µM (doses to about 46.1 µM), for inactives: at the top dose activation, actives largely listed as activators;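 note: potency is the fitted concentration of half-maximal effect; 0% = DMSO controls and full agonism = EC100 isoproterenol or metaproterenol; nearly all actives have a fitted effect of over 65% in size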
# RGS4 inhibitor: human RGS4 inhibition | P49798 | AID 504845 | hit rate 0.039% among 390,000 | Transcreener GDP fluorescence polarization, RGS4-accelerated GTP hydrolysis | Potency, µM (series often up to 114 µM), for inactives: at the top dose activity change, negative = inhibition, actives largely listed as inhibitors; note: potency is the fitted concentration of half-maximal effect; % is set by controls: 0 for no effect and ±100 for the full control effect; nearly all actives have a fitted effect of over 75% in size
#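 MLSMR compounds (23 nl, pin-transferred) preincubated 10 min at room temperature with a 500nM (2x) first reagent, then RGS4 at 900nM (2x) plus Transcreener GDP mix added; fluorescence polarization (620/688 nm) read before and after 90 min at 30 °C.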
# D3 antag: antagonists of human D3 dopamine receptor; P35462; D3R cells, DiscoveRx beta-arrestin luminescence, antagonist mode; active compounds read low; max response, negative = inhibition, %; hit rate 2.5% among 360,000; in the data active = max response below about -50%; inconclusive = no clear call, values can overlap the other calls; note: % is set by controls: 0 for no effect and ±100 for the full control effect
#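 Cells plated overnight at 1500 cells/well, then exposed to library compounds with dopamine controls for 90 minutes at 37 degrees C. DiscoveRx reagent added for 30–60 minutes at room temperature; luminescence read, quantitative HTS format.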
# BRCA1 expr act: activators of BRCA1 expression; MCF7-BRCA1-FFLuc reporter, luminescence, 48 h; response scale: scaled: vehicle 0%, 10 µM genistein 100%; hit rate 1.1% among 380,000; Potency, µM (series often up to 46.1 µM), inactives show at the top dose activation, most hits filed as activators; note: potency is the fitted concentration of half-maximal effect; nearly all actives have a fitted effect of over 80% in size
#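 Compounds are tested at multiple concentrations on MCF7 BRCA1-luciferase reporter cells seeded at 2000 per well; after 48 h, a single luminescence end-point is taken and curves fitted to the normalized data.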
# The depositor's hits bear a star; i = inactive; u = inconclusive; x = not tested or not shown; ! = repeats disagree; [ ] = another dose, or the depositor's remark. A selection: hits, their analogues and other compounds. The true share with any hit is near 3.7%. Unless noted, calls come from the whole dose curve; as a rule, active = well fitted curve in the direction sought with a large enough effect; inconclusive = small, poorly fitted or top-dose-only effect, or another doubt; inactive = no such curve, though single readings can be large; an effect the other way counts as inactive or inconclusive.
SMILES,PTHR1 ag,DRD3 agonist,B2AR arrestin,RGS4 inhibitor,D3 antag,BRCA1 expr act
O=C(NC1CCCCCCC1)c1cccc(Cl)c1,-6%,-6,0%,-1%,2,u
CC1CCN(CCCNC(=O)c2ccc3c(=O)n(CCc4ccccc4)c(=O)[nH]c3c2)CC1,-2%,-5,0%,6%,-28,1%
Oc1ccc(NCc2cccs2)cc1,i,-4,13µM*,u,-27,-36%
O=C(CCN1C(=O)C2C3C=CC(C4CC34)C2C1=O)Oc1cccc2cccnc12 (stereo not drawn),i,-52,0%,-14%,-68*,-36%
Nc1c(-c2ccc(Cl)cc2)cnn1-c1ccccc1,-22%,-8,-1%,-2%,-11,u
CC(=O)c1cccc(NC(=O)c2cc(-c3cccs3)on2)c1,-3%,-20,0%,-15%,0,10µM*
Cc1ccc(NC(=O)CCNS(=O)(=O)c2cccs2)cc1F,-40%,1,-1%,21%,-9,17%
CCOc1cc(S(=O)(=O)n2ccnc2C(C)C)ccc1Cl,-6%,-19,x,11%,x,x
O=S(Cc1ccc(Cl)cc1)c1ccccc1 (stereo not drawn),-21%,66*,x,9%,6,31%
Cc1ccc(C(=O)NCCc2c[nH]c3ccccc23)s1,-42%,-3,1%,13%,7,3.2µM*
Clc1cccc(-c2nc3ccc(Cl)cn3c2Cc2ccsc2)c1,-43%,1,x,x,-18,13µM*
Cc1cc2nc(/N=C(\N)NC(=O)N3c4ccccc4Sc4ccccc43)nc(C)c2cc1C,-5%,9,-1%,-4%,0,-22%
CC(=O)c1cccc(-c2ccnc3c2CC(C(=O)Nc2ccc4c(c2)OCO4)O3)c1 (stereo not drawn),-15%,-8,x,x,-28,-28%
CCOc1ccccc1CN1CCCC(C(=O)c2ccc(OC)c(OC)c2)C1 (stereo not drawn),u,-15,0%,18%,-51*,1%
Clc1ccccc1N1CCN(Cc2ccc(Br)o2)CC1,i,-31,x,-5%,-60*,-4%
COc1cc(Nc2nc3c(S(=O)(=O)c4cccc(Cl)c4)nnn3c3ccsc23)cc(OC)c1,i,7,x,-7%,x,x
CC(OC(=O)CC1CCCC1)C(=O)Nc1ccc(Cl)cn1 (stereo not drawn),i,-2,0%,0%,-54*,-5%
CCOC(=O)CCCCNCc1ccccc1,i,-17,0%,14%,-70*,21%
CCS(=O)(=O)N1CCN(CC2CC3C=CC2C3)CC1 (stereo not drawn),-6%[57.5 µM],-7,0%,20%,-72*,2%
O=C(C[n+]1cccc2cccc(O)c21)c1ccc2ccccc2c1,x,x,x,x,x,-15%
COCCNC(=O)c1cc2c(c(-c3cccc(C#Cc4ccc(OC)c(OC)c4)c3)n1)[C@H](CCO)N(S(=O)C(C)(C)C)C2 (stereo partly drawn),-20%,2,x,x,31,-8%
CC1CCN(C(=O)c2[nH]cnc2C(=O)N[C@@H](C)C(=O)OC(C)(C)C)CC1,-19%,-4,0%,-12%,-52*,4%
Cc1nn(-c2ccc(Cl)nn2)c(=O)c2ccccc12,-8%,1,0%,10%,1,11µM*
c1ccc2[nH]c(CCCc3nc4ccccc4[nH]3)nc2c1,-25%,-9,-1%,-52%,-11,26%
Cc1ccc(OCCCN(C)C)c(Br)c1,i,-20,0%,-13%,4,20%
CN(C)CCN1CCN(C(c2cc3ccccc3o2)c2nnnn2C(C)(C)C)CC1 (stereo not drawn),i,-4,x,x,0,9%
COc1cccc(CN2CCN(C(=O)c3ccco3)CC2)c1,u,37*,0%,9%,-25,2%

# Assay outcomes (PubChem BioAssay)
